CapD inh: Bacillus anthracis CapD inhibitors, primary screen, biochemical, fluorescence intensity. z-score (test concentration not listed). purified CapD enzyme, fluorescence intensity read-out; active compounds read low. 140,000 tested, 0.23% active; in the data active = z-score mostly below about -2.9, no sharp cut-off; inactive = mostly above about -1.9
Numbers stand for hits; – = inactive. Many of the other results were omitted from the sample, so hits are more common in it than they were.

SMILES | CapD inh
O=S(=O)(c1ccccc1Br)N1CCN(C(c2ccc(F)cc2)c2ccc(F)cc2)CC1 | –
Cc1cc(/C=C2\C(=O)NC(=S)N(c3cccc(Cl)c3)C2=O)c(C)n1-c1cc(C(=O)O)cc(C(=O)O)c1 | -5.89
O=C1c2ccccc2-c2cc(=O)n(C3CCCCC3)c3ccc(Br)c1c23 | –
CCNc1ccc([N+](=O)[O-])cc1 | -4.51
C=CCN(c1nccs1)S(=O)(=O)c1ccc(C)cc1 | –
CC12C(=O)C3C4CC5C3C(=O)C1C5C42 (stereo not drawn) | –
Cc1ccc(NC2OC(CO)C(O)C2O)cc1C (stereo not drawn) | –
CC(C)SC1=NSC2=NC(=O)/C(=C\c3ccc(-c4cccc(C(=O)O)c4)o3)C(=N)N21 | -13
O=C1/C(=C\c2ccsc2)CC/C1=C/c1ccsc1 | –
CCN(CCOC(=O)NC1CCN(Cc2ccccc2)C1)c1ccc(N=Nc2ccc([N+](=O)[O-])cc2)cc1 (stereo not drawn) | –
CN=C(Nc1ccc(Cl)cc1)c1cccnc1 | –
Brc1ccc(-c2ccn[nH]2)s1 | –
N#Cc1cc(C(F)(F)F)ccc1Sc1ccc(Br)cc1 | –
CC(=O)c1ccc(-c2ccc(Cl)c(Cl)c2)o1 | –
COC(=O)C1=C(NC(=O)c2cc3ccccc3oc2=O)CCS1 | –
Fc1cccc(-c2csc(-c3ccno3)n2)c1 | –
COCCNC(=O)c1ccc(C(=O)NCCOC)cc1 | –
Cc1cc(=O)oc(C)c1C(=O)NCCCN1CCN(c2ccc(F)cc2)CC1 | –
Cc1cc(=O)oc(C)c1C(=O)NCc1c(F)cc(F)cc1F | -5.93
CCCN1C/C(=C\c2ccc(N(C)C)cc2)C(=O)/C(=C/c2ccc(N(C)C)cc2)C1 | –
CCOC(=O)CC(=O)c1ccc([N+](=O)[O-])cc1 | –
CC(=O)NC1=NC(=O)C(CC(=O)O)S1 (stereo not drawn) | –
COc1cccc(-n2cc[nH]c(=O)c2=O)c1 | –
COc1ccc(C2C(C#N)=C(C(C)(C)C)Nc3ncnn32)cc1 (stereo not drawn) | –
COc1ccc(CNC(=O)c2oc3ccc4nc(N(C)C)sc4c3c2C)cc1 | –
SMILES | CapD inh
CCC(=O)N1c2ccccc2NC2=C(C(=O)CC(C)(C)C2)C1c1ccc(-c2ccc([N+](=O)[O-])cc2)o1 (stereo not drawn) | –
CCCOCC(O)CN1CCCCC1 (stereo not drawn) | –
COc1ccc(CN2CCCCC2COC(=O)N2CCN(c3ccc(C(F)(F)F)cc3)CC2)cc1Br (stereo not drawn) | –
Cc1c(CC(Cl)(Cl)Cl)c2c(n1-c1ccc(F)cc1)CCCC2=O | –
O=C(/C(=N\N=C\c1cccs1)c1ccccc1)c1ccccc1 | –
O=C(C1CCN(c2ccc(C(F)(F)F)cn2)CC1)N1CCN(Cc2ccc3c(c2)OCO3)CC1 | –
CC(=O)N(C(C)=O)c1cc(C(=O)O)ccc1Sc1ccc(Br)cc1 | -11
O=C(O)COc1ccc(/C=C2\C(=O)NC(=S)N(c3ccc(Cl)cc3)C2=O)cc1Br | –
O=C1CSC(N=Nc2c(O)[nH]c3ccccc23)=N1 | -4.12
O=C(Cn1c(SCc2cccc(F)c2)nc2ccncc21)NCC1CCCO1 (stereo not drawn) | –
COCCCNC(=S)N/N=C/c1ccc(N(C)C)cc1 | –
CC[n+]1c(/C=C/Nc2ccccc2)sc2ccccc21 | -4.91
CC(=O)Nc1ccc([N+](=O)[O-])cc1 | –
O=C(CCN1C(=O)/C(=C/c2ccc3c(c2)OCO3)SC1=S)Nc1ccc(O)c(C(=O)O)c1 | –
Cc1ccc(N2C(=O)NC(=O)/C(=C\c3cc(C)n(-c4cc(C(=O)O)cc(C(=O)O)c4)c3C)C2=O)cc1 | –
CN(C)c1ccc(N2C(=O)/C(=C/c3ccc(-c4cc(Cl)ccc4Cl)o3)C=C2c2ccccc2)cc1 | –
Fc1ccc(-c2nc3c4cc(I)ccc4c4ccc(I)cc4c3[nH]2)cc1 | –
N/C(=N\OC(=O)C1CCCCC1)c1ccccc1 | –
CN(C)/C=C/C=C1\N=C(c2ccccc2)OC1=O | -7
